Growth inhibition call data for 54 molecules are collected here from the antibiotic and cytotoxicity screens of Wong et al. (2023).

Hit rate of the full screen: of about 39,000 compounds, about 500 (1.3%) were called active. The sample as a whole holds a higher share of actives than the screen did.

The test system of this test is S. aureus RN4220. Put plainly: growth inhibition call (relative growth <= 0.2). As to conditions: 50 µM.
For the molecule `C[C@@H]1CN([C@H](C)CO)C(=O)c2cccc(NC(=O)C3CC3)c2O[C@H]1CN(C)S(=O)(=O)c1ccc(F)cc1`, the growth inhibition call is “inactive”.
On to `C[C@@H]1CN([C@H](C)CO)C(=O)c2cc(NC(=O)NC3CCCCC3)ccc2O[C@@H](C)CCCCO[C@@H]1CN(C)S(=O)(=O)c1cccs1`, for which the growth inhibition call was “inactive”.
As for `C[C@@H]1CCCCO[C@H](CN(C)S(=O)(=O)c2ccc(Cl)cc2)[C@@H](C)CN([C@H](C)CO)C(=O)c2cc(NS(=O)(=O)c3ccc(F)cc3)ccc2O1`, the growth inhibition call is “inactive”.
The entry for `CS(=O)(=O)CCOC(=O)C1=CC(CCCO)=C[C@@H](c2ccc(CN3CCCC3)cc2)N(Cc2sc3ccccc3c2Cl)C=C1C(=O)OCCS(C)(=O)=O` is “active”; for `O=C(C[C@H]1CC[C@@H]2[C@H](COC[C@H](O)CN2S(=O)(=O)c2ccc(Cl)cc2)O1)NCC1CCCCC1` it is “active”; for `Cc1noc(C)c1NC(=O)Nc1ccc2c(c1)CC(=O)N([C@H](C)CO)C[C@@H](C)[C@@H](CN(C)C(=O)Nc1ccc(C(F)(F)F)cc1)O2` it is “inactive”.
In the case of `CN1CC2(CCN(C(=O)[C@H]3CCC(=O)N3)CC2)COc2ccccc2S1(=O)=O`, the growth inhibition call was “inactive”.
On to `COc1ccc(NC(=O)Nc2cccc3c2O[C@@H](CN(C)S(C)(=O)=O)[C@H](C)CN([C@@H](C)CO)C3=O)cc1`, for which the growth inhibition call is “inactive”.
Regarding `C[C@@H]1CN([C@H](C)CO)C(=O)c2cccc(NC(=O)Nc3cccc4ccccc34)c2O[C@@H]1CN(C)CC1CCCCC1`, the growth inhibition call was “inactive”.
The entry for `C[C@@H](OC[C@@]1(c2ccccc2)CC[C@]2(CCC(=O)N2)CN1)c1cc(C(F)(F)F)cc(C(F)(F)F)c1` is “active”; for `Nc1ccc(Sc2ccc3ccccc3c2Cl)c(Cl)c1` it is “active”; for `Cc1ncc[nH]1` it is “inactive”.
Consider `O=C(N[C@H](c1ccc(F)cc1)c1ccc2ccccc2n1)C1CCN(CCOc2ccc(Cl)cc2Cl)CC1`, for which the growth inhibition call was “inactive”.
Take `OCC(O)C(O)C(O)C(O)CO` (centres undefined): the growth inhibition call is “inactive”.
Turning to `C[C@H](CO)N1C[C@H](C)[C@H](CN(C)S(=O)(=O)c2ccc(Cl)cc2)Oc2ccc(N(C)C)cc2CC1=O`, the growth inhibition call is “inactive”.
The entry for `Cc1cc(C(=O)Nc2cccc3c2O[C@H](CN(C)C(=O)Nc2ccccc2)[C@@H](C)CN([C@H](C)CO)C3=O)n(C)n1` is “inactive”.
As for `S=c1[nH]cc(-c2ccccc2)[nH]1`, the entry is “active”; as for `C/C=C/c1ccc2c(c1)O[C@H](CN(C)Cc1ccc(C(=O)O)cc1)[C@@H](C)CN([C@H](C)CO)S2(=O)=O`, “inactive”.
Regarding `O=C(/C=c1/nc2c([nH]c1=O)=NON2)c1ccccc1`, the growth inhibition call was “active”.
The entry for `Cc1scc2c1N(C(=O)CN1CCN(C)CC1)c1ccccc1NC2=O.Cl` is “active”; for `C[C@@H]1CN([C@@H](C)CO)S(=O)(=O)c2ccc(C#Cc3ccc(F)cc3)cc2O[C@H]1CN(C)C(=O)CN(C)C` it is “inactive”; for `Cc1ccc(S(=O)(=O)N(C)C[C@H]2Oc3c(NS(=O)(=O)c4ccc(F)cc4)cccc3C(=O)N([C@@H](C)CO)C[C@H]2C)cc1` it is “inactive”.
On to `Cc1noc(C)c1NC(=O)Nc1ccc2c(c1)C(=O)N([C@H](C)CO)C[C@H](C)[C@@H](CN(C)C(=O)Nc1ccc(C(F)(F)F)cc1)O2`, for which the growth inhibition call is “inactive”.
Turning to `C[C@@H]1CCCCO[C@H](CN(C)C)[C@H](C)CN([C@@H](C)CO)C(=O)c2cc(NC(=O)CCCN(C)C)ccc2O1`, the growth inhibition call was “inactive”.
`CC(=O)OC1CC2(C)C(CC(O)C3C4(C)CCC(O)C(C)C4CCC32C)C1=C(CCC=C(C)C)C(=O)O` (centres undefined): the growth inhibition call was “active”.
`CC(C)NC(=O)Nc1ccc2c(c1)C(=O)N([C@H](C)CO)C[C@@H](C)[C@H](CN(C)C(=O)C1CCCCC1)OCCCC[C@H](C)O2`: the growth inhibition call was “inactive”.
Consider `C[C@@H]1CN([C@@H](C)CO)S(=O)(=O)c2ccc(C#Cc3ccccc3)cc2O[C@H]1CN(C)C(=O)CN(C)C`, for which the growth inhibition call was “inactive”.
Turning to `C[C@@H]1CN([C@H](C)CO)S(=O)(=O)c2ccc(C#Cc3ccccc3)cc2O[C@H]1CN(C)C(=O)CN(C)C`, the growth inhibition call is “inactive”.
Take `COCCNC(=O)C[C@@H]1CC[C@H]2[C@@H](COC[C@H](O)CN2S(=O)(=O)c2ccccc2C)O1`: the growth inhibition call is “inactive”.
Turning to `C=CCNC(=O)[C@H]1[C@@H]2C(=O)O[C@@H](c3ccccc3)[C@@H](c3ccccc3)N2[C@@H](c2ccc(O)cc2)[C@]12C(=O)Nc1ccc(C#CC3=CCCCC3)cc12`, the growth inhibition call was “inactive”.
Take `C[C@@H]1CN([C@H](C)CO)C(=O)Cc2cc(NC(=O)CCC(F)(F)F)ccc2O[C@H]1CN(C)S(=O)(=O)c1cn(C)cn1`: the growth inhibition call was “inactive”.
`C[C@@H]1CN([C@H](C)CO)C(=O)c2cc(C#CCN(C)C)cnc2O[C@@H]1CN(C)S(=O)(=O)c1cn(C)cn1`: the growth inhibition call was “inactive”.
Take `CC1COc2c(N3CCN(C)CC3)c(F)cc3c(=O)c(C(=O)O)cn1c23` (centres undefined): the growth inhibition call was “active”.
Turning to `CC[C@H]1OC(=O)C[C@@H](O)[C@H](C)[C@@H](O[C@@H]2O[C@H](C)C[C@H](N(C)C)[C@H]2O)[C@@H](CC=O)C[C@@H](C)C(=O)/C=C/[C@]2(C)O[C@H]2[C@@H]1C`, the growth inhibition call was “active”.
`CCS(=O)(=O)Nc1ccc2c(c1)C(=O)N(C)[C@H]1CC[C@@H](CC(=O)N3CCN(C)CC3)O[C@@H]1CO2`: the growth inhibition call is “inactive”.
Consider `Cn1cnc(S(=O)(=O)N2C[C@H](O)COC[C@@H]3O[C@H](CC(=O)NC4CCCC4)CC[C@H]32)c1`, for which the growth inhibition call is “inactive”.
For `CC[C@@H]1OC(=O)[C@@H](C)[C@H](O[C@H]2C[C@@](C)(OC)[C@@H](O)[C@H](C)O2)[C@@H](C)[C@H](O)[C@@](C)(O[C@@H]2O[C@H](C)C[C@H](N(C)C)[C@H]2O)C[C@H](C)C(=O)[C@@H](C)[C@H](O)[C@@]1(C)O`, the growth inhibition call is “active”.
For `O=C([O-])C1=C(CSc2nnnn2CS(=O)(=O)[O-])CSC2C(NC(=O)C(O)c3ccccc3)C(=O)N12.[Na+].[Na+]` (centres undefined), the growth inhibition call is “active”.
On to `C[C@@H]1CCCCO[C@@H](CN(C)CC2CC2)[C@H](C)CN([C@@H](C)CO)C(=O)c2cc(NC(=O)Nc3ccc(C(F)(F)F)cc3)ccc2O1`, for which the growth inhibition call is “inactive”.
Take `CC1CCC2(C)C(C=O)=CCCC2C1(C)CC1OC(O)C(=O)C12CO2` (centres undefined): the growth inhibition call is “active”.
For `Cc1ccc(S(=O)(=O)Nc2ccc3c(c2)C(=O)N([C@H](C)CO)C[C@@H](C)[C@@H](CN(C)Cc2ccc4c(c2)OCO4)OCCCC[C@@H](C)O3)cc1`, the growth inhibition call was “inactive”.
The entry for `CC1=C(C(=O)O)N2C(=O)C(NC(=O)C(N)C3=CCC=CC3)C2SC1` (centres undefined) is “inactive”; for `CO[C@H](CN(C)S(=O)(=O)c1cn(C)cn1)[C@@H](C)CN(C(=O)Nc1ccc(C(F)(F)F)cc1)[C@H](C)CO` it is “active”; for `CN1C(=O)[C@H]2[C@H](C1=O)[C@H]1C=C(c3ccc(CO)cc3)[C@@H]2[C@H](c2cccs2)N1Cc1cccc(OC(F)(F)F)c1` it is “active”.
Regarding `C[C@H](CO)N1C[C@H](C)[C@H](CN(C)S(C)(=O)=O)Oc2cc(C#Cc3ccc(F)cc3)ccc2S1(=O)=O`, the growth inhibition call was “inactive”.
The entry for `NNC(=O)c1cc(=S)nc[nH]1` is “inactive”; for `CN1CCN(C(=O)C[C@H]2CC[C@@H]3[C@H](COc4ccc(NC(=O)c5cscn5)cc4C(=O)N3C)O2)CC1` it is “inactive”.
In the case of `COCCn1c(=NN)[nH]c2ccsc2c1=O`, the growth inhibition call was “inactive”.
With `C[N+](C)(C)CCCCNC(=O)[C@H]1C[C@H]2C(=O)N[C@@H](CCCC[N+](C)(C)C)C(=O)N2[C@H]1c1ccc(O)cc1`, the growth inhibition call is “inactive”.
For the molecule `C[C@@H]1CN([C@H](C)CO)C(=O)c2cc(NC(=O)Nc3ccc4c(c3)OCO4)ccc2O[C@@H]1CN(C)Cc1ccc(C(F)(F)F)cc1`, the growth inhibition call was “inactive”.
As for `C[C@@H]1CN([C@H](C)CO)C(=O)c2cc(NC(=O)Nc3cccc4ccccc34)ccc2O[C@@H]1CN(C)C(=O)NC1CCCCC1`, the entry is “inactive”; as for `Cc1ccc(S(=O)(=O)N(C)C[C@@H]2Oc3ccc(NS(=O)(=O)c4ccc(F)cc4)cc3CC(=O)N([C@H](C)CO)C[C@@H]2C)cc1`, “inactive”; as for `C[C@H]1CN([C@@H](C)CO)C(=O)c2cc(C3=CCCC3)cnc2O[C@H]1CN(C)C(=O)Nc1ccc(C(F)(F)F)cc1`, “inactive”.
Regarding `C[C@@H](O)[C@H]1C(=O)N2C(C(=O)O)=C(SCCNC=N)C[C@H]12`, the growth inhibition call was “inactive”.
